Bioassay records as filed in PubChem BioAssay.
PKA kinase inh: PKA (human) kinase inhibition. P17612. PKA Kemptide phosphorylation, Kinase-Glo ATP luminescence. inhibition, % at 6 µM. 65,000 compounds, 0.1% hits. AID 524;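 active = inhibition above the screen-wide mean inhibition plus 3 SD, cut at about 21% in these data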
WNV NS2B-NS3 inh: blocks West Nile virus NS2B-NS3 protease activity; P06935; WNV NS2B-NS3 protease, fluorogenic substrate Ex360/Em465; hits give low values; z-score (test concentration not listed); 65,000 compounds, 0.18% hits; in the data active = z-score below about -3
SK-BR-3 tox 24h: SK-BR-3 proliferation inhibitors. SK-BR-3 viability, CellTiter-Glo ATP luminescence, 24 h; hits give low values. 41,000 compounds, 0.47% hits. viability, % at 10 µM;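 active = viability at or below the median of all test compounds minus 3 SD, in both replicates if run twice, cut at about 45% in these data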;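 also: 100% = median untreated cell wells and 0% = median positive control drug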
ROCK2 inh: ROCK2 (human) kinase inhibition; inhibition, % at 6 µM; 60,000 compounds, 0.35% hits; purified ROCK2, Kinase-Glo ATP depletion luminescence;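 active = inhibition above the screen-wide mean inhibition plus 3 SD, cut at about 18% in these data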;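 also: plate controls were DMSO wells for no effect and Y-27632 control wells after no-enzyme background subtraction for full effect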
Hsp90 inh: displaces geldanamycin probe from tumor Hsp90; NCI-N417 lysate Hsp90, Cy3B-geldanamycin FP displacement; inhibition, % at 30 µM; 64,000 compounds, 0.35% hits;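 active = inhibition above 50%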;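 also: 0% = tracer plus lysate wells and 100% = tracer alone without lysate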
Her2 expr inh: inhibitors of human Her2 kinase expression; P04626; SKBR-3 HER2 protein level, AlphaScreen, 18-24 h; hits give low values; 65,000 compounds, 0.69% hits; HER2 level % of control, % at 10 µM;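 active = HER2 level under 5% of the carrier-only control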;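 also: 100% = DMSO carrier and 0% = 500 nM PU-H71 HSP90 inhibitor; lower value means stronger loss of Her2 protein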
Numbers without * were called inactive; x = no result shown. This is a sample that favours compounds with a hit; in the whole collection about 1.6% have one here.

SMILES	PKA kinase inh	WNV NS2B-NS3 inh	SK-BR-3 tox 24h	ROCK2 inh	Hsp90 inh	Her2 expr inh
CCC1C2CN(C(C)=O)CC=C2C(C#N)=C(N)C1(C#N)C#N (stereo unspecified)	6	0.15	x	4	-3	110
CC(C)CCn1c(SCc2ccc(Cl)cc2)nc2c1c(=O)[nH]c(=O)n2C	-4	1.2	80	5	-4	44
Cc1ccc(NC(=O)C2CCN(S(=O)(=O)c3cccc4nonc34)CC2)nc1	-1	-4.8*	88	0	-4	93
CCOc1ccc(-c2nnn(CC(=O)c3ccc4c(c3)OCCO4)n2)cc1	2	2	104	-7	0	99
NC(=O)c1sc2nc3c(c(-c4ccco4)c2c1N)CCC3	9	-0.26	87	35*	-7	56
CCN(CCNC(=O)C1CCN(Cc2nc(-c3cccc(Cl)c3)oc2C)CC1)c1ccccc1	4	-0.56	x	-4	-1	-13*
CCN(CCNC(=O)C1CCCN(Cc2nc(-c3ccc(OC)cc3)oc2C)C1)c1ccccc1 (stereo unspecified)	6	-2	x	3	-2	80
O=C(O)c1ccccc1C1=Nc2ccc(O)cc2Oc2cc(O)ccc21	5	0.08	99	2	61*	-53*
CN1CCc2cc(Cl)c(O)cc2[C@@H](c2ccccc2)C1	x	x	x	x	0	x
CC1CCN(c2c(NCc3ccc(C(=O)N4c5ccccc5CC4C)cc3)c(=O)c2=O)CC1 (stereo unspecified)	-6	-0.06	x	2	-4	79
Oc1cc2c(cc1O)C(c1ccccc1)CNCC2 (stereo unspecified)	x	x	x	x	64*	x
CS(=O)(=O)c1nc(-c2ccccc2)cc(C(F)(F)F)n1	-2	-1.7	28*	x	x	-24*
CC(=O)SC1CC2=CC(=O)CC[C@]2(C)C2CC[C@@]3(C)C(CC[C@@]34CCC(=O)O4)C12 (stereo partly specified)	x	x	x	x	-1	x
COc1cccc(/C=C2/CN(C)CC3=C2OC(N)=C(C#N)C3c2cccc(OC)c2)c1 (stereo unspecified)	5	0.53	80	11	-9	77
Cc1ccccc1/C=C/C1=NCCN1	x	x	x	x	-1	x
CCSc1nnc2c(n1)OC(c1ccc(C(=O)O)cc1)N(C(C)=O)c1ccccc1-2 (stereo unspecified)	10	0.48	x	4	89*	108
Oc1ccc2ccccc2c1C=NC12CN3CCN(CN(C3)C1)C2	3	-1	116	6	89*	100
FC(F)(F)c1cc(-c2ccccc2)nc(N2CCCCCC2)n1	3	0.11	86	5	1	71
CCOC(=O)c1cnn(-c2cc(C)c3cc(C)cc(C)c3n2)c1N	8	1.2	x	x	3	79
Cc1ccc(S(=O)(=O)N2CCN(C(=O)N3CCOCC3)C2c2ccc(N(C)C)cc2)cc1 (stereo unspecified)	6	0.31	97	4	-1	118
COc1ccc(-n2nc(C(=O)N3CCC(C#N)CC3)c3c4ccccc4n(C)c3c2=O)cc1	-5	1.2	x	3	0	82
O=P1(c2ccccc2)C=Cn2c1cc1c2CCCC1 (stereo unspecified)	6	-0.28	x	6	-2	106
Nc1cc(OC(=O)c2cccs2)nn1S(=O)(=O)c1ccccc1	7	-8.1*	86	10	-3	93
O=C(C1CCCO1)N1CCN(S(=O)(=O)c2ccccc2)CC1 (stereo unspecified)	-4	-0.07	89	-8	-6	106
Cn1nc(C(=O)Nc2c(-c3ccccc3)nc3sccn23)c2ccccc2c1=O	10	0.34	x	1	-6	1.1*
SMILES	PKA kinase inh	WNV NS2B-NS3 inh	SK-BR-3 tox 24h	ROCK2 inh	Hsp90 inh	Her2 expr inh
CC(C)(C)OC(=O)n1ccc2c(NCCCN)ncnc21	x	x	x	x	-1	x
Cn1c(NCC(O)c2ccccc2)nc2c1c(=O)n(Cc1ccc(Cl)c(Cl)c1)c(=O)n2C (stereo unspecified)	5	-0.01	83	5	-2	49
CCCCCN=Cc1c(C)[nH]n(-c2nc3ccccc3s2)c1=O	-5	-0.38	x	-22	-10	-20*
CNC(=O)CN(C#N)c1nc(N(C)C)nc(N(C)C)n1	-1	0.55	90	-3	0	-20*
CCc1ccccc1N(C(=O)c1cccs1)C1C=CS(=O)(=O)C1 (stereo unspecified)	0	-1.1	x	-1	-6	122
COc1ccc(Br)cc1/C=c1\sc2nc(-c3ccco3)nn2c1=O	6	-3*	70	6	-12	66
COc1ccc(OC)c(NS(=O)(=O)c2ccc(Cl)s2)c1	9	-0.19	82	5	-4	86
CCOC(=O)C1CCCN(C(=O)CSc2nccn2C)C1 (stereo unspecified)	10	-0.33	x	5	0	105
COC(=O)C1=C(C)N(c2cccc3ccccc23)C(=O)C1	6	-0.75	86	8	51*	167
CC(=O)c1cccc(NC(=O)NCc2cccs2)c1	8	0.15	94	20*	-1	125
CCCOc1ccc(N2C(=O)CC(N3CCC(c4nncn4CC)CC3)C2=O)cc1 (stereo unspecified)	11	-0.35	94	7	-21	85
Cc1nn(CC(=O)Nc2ccccc2)c(=O)c2ccccc12	0	-0.73	76	1	-6	65
Cc1cc(-c2cc(N)n(-c3ccccc3)n2)c(C)n1C1CCCC1	6	0.48	43*	-2	-9	57
C=CCNc1nc2c(c(=O)[nH]c(=O)n2C)n1Cc1cccc(C)c1	-6	-1.1	x	-1	0	112
Cc1cc(-c2ccccc2)nc(=O)[nH]1	4	-0.88	89	-1	3	-18*
COC(=O)c1cn(C(=O)c2cccs2)c2ccccc12	5	-1.2	78	9	0	97
CC(=O)c1sc2nc(-c3cccs3)cc(C(F)(F)F)c2c1N	5	1	108	3	-3	-2.8*
CC(C)NCc1c(O)c(Br)cc2oc3c(c12)CCCC3	-1	-4*	93	2	-2	110
COc1ccc(NCc2nnc(SCC(=O)c3ccc(OC)cc3)n2C)cc1	-2	0.28	75	-12	16	-43*
CCCn1c(SCC(=O)Nc2sc(C)c(C)c2C(=O)OC)nc2c1c(=O)n(C)c(=O)n2C	0	-3.8*	90	0	3	110
Cc1ccc(CNc2ccc(O)cc2)cc1	-8	1.3	68	1	56*	120
N#Cc1c(N)sc(=S)c2c1CCN(Cc1ccccc1)C2	19	1.1	x	5	-3	0.0*
CCCCCOC(=O)CSc1nnc(-c2ccccc2)c(=O)[nH]1	7	1.1	77	3	-3	82
COc1ccc(OC)c(N2C(=O)[C@@H]3C(c4ccccc4Cl)=NO[C@@H]3C2=O)c1	6	0.35	111	7	2	120
COc1ccc(C2=Nn3c(nnc3-c3ccc(OC)cc3)SC2)cc1	4	-9.6*	84	4	2	78
CCNc1nnc(-c2ccc(C)cc2)o1	8	1.2	87	1	1	81
